# Most compounds without a hit are left out; they make up all but 6.9% or so of the library.
# Beta apoptosis – beta cell apoptosis inhibition | 0.8% of 300,000 active | protection from apoptosis, % (no concentration beside the values) | AID 435005 | INS-1E cytokine-induced death, ATP luminescence, 48 h; percent of positive-control rescue, neutral wells zero;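 active = Every replicate reaches about 75%, or at least half do and their mean reaches it too, limit read from the data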;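 note: 0% = cytokine-treated negative control wells and 100% = positive control rescue; higher means more ATP so stronger rescue from cytokine killing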
# MPTP inh – inhibitors of mitochondrial permeability transition pore; isolated mouse mitochondria, Ca2+ swelling absorbance, 30 min; inhibition, % at 10 µM; 1.4% of 360,000 active;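 active = inhibition of 50% or more, scaled per plate between neutral and stimulator controls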;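 note: 0% = DMSO wells given calcium and 100% = 1 mM EGTA wells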
# GRIN3A LBD mod – modulators (binders) of human NR3A ligand-binding domain; NR3A LBD differential scanning fluorimetry, Tm shift; 0% = protein alone, 100% = glycine-bound protein; Tm shift relative to glycine control, % at 25 µM; 2.5% of 340,000 active; AID 1259313;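 active = melting temperature shift of at least 10% of the positive control shift, at one fixed dose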
# SKKanGAS inh – blocks kanamycin growth of S. pyogenes SKKanGAS strain | BacTiter-Glo, 6 h | inhibition, % at 7.5 µM | 1.3% of 300,000 active;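 active = mean replicate score, as percent of positive control median, at least 50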;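 note: strain carries kanamycin resistance gene driven by streptokinase promoter and grows in 40 µg/ml kanamycin; loss of luminescence reflects streptokinase promoter inhibition or plain growth inhibition; 0% = median of DMSO wells and 100% = positive control at its reference dose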
# Mdm2 MdmX PPI – human Mdm2/MdmX binding inhibition; SaOS-2 split-luciferase Mdm2/MdmX complementation, luminescence; O15151+Q00987; inhibition, % at 8 µM; 3% of 330,000 active;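 active = inhibition of at least 50% at 8 µM in the primary screen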
# Target sequence (O15151 whole entry, looked up): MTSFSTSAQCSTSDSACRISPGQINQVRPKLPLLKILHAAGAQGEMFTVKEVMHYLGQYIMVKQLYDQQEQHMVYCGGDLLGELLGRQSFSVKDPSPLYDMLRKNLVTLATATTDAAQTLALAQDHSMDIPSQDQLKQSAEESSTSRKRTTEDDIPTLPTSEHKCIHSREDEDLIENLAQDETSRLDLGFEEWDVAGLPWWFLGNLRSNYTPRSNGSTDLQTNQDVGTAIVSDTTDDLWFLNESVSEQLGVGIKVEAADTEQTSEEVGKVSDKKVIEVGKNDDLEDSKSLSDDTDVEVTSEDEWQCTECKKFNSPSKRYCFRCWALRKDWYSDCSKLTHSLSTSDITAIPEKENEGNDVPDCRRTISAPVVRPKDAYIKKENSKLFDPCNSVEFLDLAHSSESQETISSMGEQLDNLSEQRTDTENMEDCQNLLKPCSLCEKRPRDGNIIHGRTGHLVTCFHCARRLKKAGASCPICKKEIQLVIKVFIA
# Target sequence (Q00987 whole entry, looked up): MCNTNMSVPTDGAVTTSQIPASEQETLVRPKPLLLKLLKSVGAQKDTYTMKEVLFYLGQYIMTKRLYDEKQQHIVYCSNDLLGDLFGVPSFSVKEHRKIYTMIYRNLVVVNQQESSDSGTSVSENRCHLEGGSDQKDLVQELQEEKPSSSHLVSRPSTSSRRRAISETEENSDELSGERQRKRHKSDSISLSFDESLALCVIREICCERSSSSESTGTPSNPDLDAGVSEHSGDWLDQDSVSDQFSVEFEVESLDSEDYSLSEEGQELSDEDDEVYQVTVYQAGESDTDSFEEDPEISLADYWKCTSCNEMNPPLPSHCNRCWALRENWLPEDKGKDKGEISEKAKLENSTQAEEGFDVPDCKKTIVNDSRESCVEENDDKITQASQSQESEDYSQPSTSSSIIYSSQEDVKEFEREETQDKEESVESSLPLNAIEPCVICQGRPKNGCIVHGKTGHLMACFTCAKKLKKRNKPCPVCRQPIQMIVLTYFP
# CSC inhib – blocks cancer stem cells; cancer stem cell-like cells viability, luminescence; inhibition, % at 7.5 µM; 1.1% of 300,000 active; AID 2717; in the data active = inhibition above about 75%; tested in HMLE shEcad cells
# Rh123 counter – mitochondrial membrane potential, counter-screen. inhibition, % at 10 µM. isolated mitochondria, Rhodamine 123 fluorescence. 78% of 5,000 active. shares compounds with MPTP inh; in the data active = inhibition above about 22%;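 note: 0% = DMSO vehicle and 100% = positive control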
# * hit, by the source's call; . = not tested or not shown.
SMILES,Beta apoptosis,MPTP inh,GRIN3A LBD mod,SKKanGAS inh,Mdm2 MdmX PPI,CSC inhib,Rh123 counter
COc1cc(CSc2nnnn2-c2ccc(C)cc2)cc(OC)c1OC,102*,92*,-4,-1,37,-12,89*
COc1ccc(NC(=O)CCS(=O)(=O)c2ccc3c(c2)oc(=O)n3C)cc1,0,-1,-3,1,-7,3,.
COc1ccc(N2CCN(C(=O)CNC(=O)Cc3ccccc3)CC2)cc1,0,0,-1,-6,25,-14,.
CN(C)Cc1c(C(=O)N/N=C/c2cccc(OCc3ccc(F)cc3)c2)nnn1-c1nonc1N,-7,2,3,1,11,-7,.
CCN(CC)CCCNC(=O)Cn1cnc2sc(C)c(S(=O)(=O)N3CCC(C)CC3)c2c1=O,-8,-1,1,-3,-7,-15,.
Cc1c(Cl)cccc1NC(=S)NCCc1ccc(Cl)cc1,.,85*,0,30,28,12,81*
CCOc1cccc(CNc2nnnn2C)c1,-5,-1,-2,-3,26,-23,.
Cc1ccc(C(=O)OCC(=O)c2cc(C)n(CC3CCCO3)c2C)cc1 (centres undefined),-5,0,2,0,10,-3,.
CCN1CCN(S(=O)(=O)Cc2ccccc2Cl)CC1,.,1,4,-3,11,-12,.
CCCCN(CCCC)S(=O)(=O)c1ccc(NC(=O)c2ccc([N+](=O)[O-])cc2Cl)cc1,-3,95*,4,14,.,47,96*
COc1ccc(C2=Nn3c(nnc3-c3ccccn3)SC2)cc1OC,3,1,1,-6,35,-17,.
Cc1c(C)n(Cc2ccccc2)c2ccc(C(=O)OCCCN(C)C)cc12,13,78*,-5,6,39,0,-3
O=C(Nc1ccc(NC(=O)c2cccc([N+](=O)[O-])c2)cc1)c1cccc([N+](=O)[O-])c1,2,2,2,3,-2,-6,.
O=C(Cc1ccc(Cl)cc1Cl)Nc1cccc(S(=O)(=O)Nc2ccccc2F)c1,-6,65*,26*,46,17,13,58*
Cc1ccc(S(=O)(=O)NC(C(=O)N2CCN(S(=O)(=O)c3cccc(F)c3)CC2)C(C)C)cc1 (centres undefined),.,0,-3,.,16,.,.
c1csc(-c2nc3c4ccccc4c4ccccc4c3[nH]2)c1,38,72*,28*,41,47,58,48*
CCc1cc2c(NCc3ccccc3)nc(C)nc2s1,12,91*,-3,10,31,12,65*
COC(=O)c1ccc(NC(=O)Nc2ccc(F)cc2F)cc1,0,86*,5,0,-61,.,96*
CCOC(=O)/C=C1/SCC(=O)N1CC(=O)c1ccc[nH]1,.,-1,-2,.,.,.,.
CC1(C)O[C@@H]2[C@H](O1)[C@@H](COS(=O)(=O)O)O[C@H]2n1cc(Br)c(=O)[nH]c1=O,-10,0,-3,.,22,-4,.
Cc1cc(C(=O)NC2CCCc3c2cnn3-c2ccc(C(C)(C)C)cc2)nn1C (centres undefined),54,89*,1,2,48,36,105*
Cc1ccccc1OCCCCn1cnc2ccccc21,103*,93*,3,.,12,4,89*
COc1cc2c(cc1OC)CN(C(=O)C1CCC(=O)N(CCCN3CCOCC3)C1)CC2 (centres undefined),-6,0,0,-2,6,-9,.
CCN(CC)S(=O)(=O)c1cccc(C(=O)N/N=C/c2ccc(O)c(O)c2O)c1,-2,1,-4,.,.,16,.
CCCCCC(=C/c1ccccc1)/C=N/Nc1ccc(S(=O)(=O)N2CCOCC2)cc1[N+](=O)[O-],.,1,-1,.,.,.,.
SMILES,Beta apoptosis,MPTP inh,GRIN3A LBD mod,SKKanGAS inh,Mdm2 MdmX PPI,CSC inhib,Rh123 counter
CCc1ccc(NC(=O)Nc2cccc(OC)c2)cc1,5,63*,4,3,-140,.,77*
Cn1nc(C(=O)Nc2cccc(Cl)c2)cc1C(=O)Nc1cccc(Cl)c1,16,57*,1,21,44,39,84*
CC(C)(C)NC(=S)Nc1cccc(C(F)(F)F)c1,-3,65*,-7,-4,18,-2,84*
Cc1ccc(NC(=S)NCCSc2ccc(Cl)cc2)c(C)c1,5,81*,1,-2,22,32,87*
Cc1cccc(C2=NN(c3ccc(Br)cc3)[C@@H](C(=O)N3CCOC3=O)[C@@H]2c2ccc(F)cc2)c1,10,0,5,19,25,30,.
Cc1ccc(Cl)cc1NC(=O)Nc1cccs1,8,87*,20*,-5,7,4,86*
CN(C)CC(=O)Nc1cc(C(F)(F)F)ccc1Cl,-2,-7,0,4,8,-3,.
O=C(Nc1nc2ccccc2[nH]1)c1cc2ccccc2o1,29,2,-1,30,-71,6,.
CN(c1cccc2cccnc12)S(=O)(=O)c1ccccc1,.,0,4,2,2,-10,.
Cc1c(N=Nc2c(-c3ccc([N+](=O)[O-])cc3)[nH]n(C(N)=S)c2=O)cccc1[N+](=O)[O-],.,96*,25*,.,.,.,67*
CCC1CCCCN1S(=O)(=O)c1ccc(NC(=O)c2ccncc2)cc1 (centres undefined),.,75*,4,-4,14,0,89*
O=Nc1c(O)n(Cc2ccccc2)c2ccccc12,-9,1,0,-3,23,-15,.
O=C(N/N=C/c1cn(Cc2ccccc2)c2ccccc12)c1cc(O)cc(O)c1,-2,1,6,13,9,27,.
c1ccc(CCNc2ncnc3ccccc23)cc1,100*,96*,1,6,-1,-1,103*
C/C(=N\NC(=O)c1nnn(-c2nonc2N)c1-c1cccs1)c1ccc(O)cc1,-3,-2,-12,-2,-5,-4,.
CCc1ccc(CN(C)C(=O)c2cc(COc3ccc(-n4cncn4)cc3)on2)cc1,6,59*,7,4,9,-6,78*
CC(NC(=S)NC1CCC(C(C)(C)C)CC1)c1ccccc1 (centres undefined),28,55*,6,81*,21,30,87*
O=C(O)CCn1cc(-c2ccc(F)cc2)nc1-c1ccncc1,-3,2,0,.,9,1,.
Cc1ccc(NC(=S)Nc2ccc(C(C)C)cc2)cc1S(=O)(=O)N1CCCCCC1,27,103*,28*,56*,0,75*,78*
CCCCCCCCCCS(=O)(=O)N/N=C/c1ccc(O)cc1,-4,79*,4,4,-10,38,56*
CCCCCCCCCS(=O)(=O)N/N=C/c1cccc([N+](=O)[O-])c1,-11,64*,18*,11,14,24,61*
CCN1C(=O)S/C(=C/c2ccc(Sc3nc4ccccc4[nH]3)o2)C1=O,13,80*,-4,-9,33,17,76*

# Source: PubChem
